Reference: PubChem BioAssay AID602310 (National Center for Advancing Translational Sciences (NCATS), 2012)
In all, about 410,000 compounds went through this assay and about 310 (0.076%) were called active. Another 2% or so got no clear call; they are omitted. The sample holds actives, similar compounds and a random draw of the others, so the mix is not that of the screen. Values without a mark were called inactive. The call rests on the fitted dose curve; in most records, active means well fitted curve in the direction sought with a large enough effect; inconclusive means small, poorly fitted or top-dose-only effect; inactive means flat fitted curve, though single readings scatter.

biological target: DNA dC->dU-editing enzyme APOBEC-3G (Homo sapiens) (UniProt Q9HC16); assay: qHTS for Inhibitors of Vif-A3G Interactions: qHTS; conditions: HeLa A3G-eYFP + Vif (tagged APOBEC3G with the HIV-1 protein that degrades it), YFP fluorescence, overnight; series mostly up to 46.1 µM; activity, negative = active: at the top concentration; further: nearly all actives have a fitted effect of over 60% in size;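 on activity, negative = active: hits raise eYFP signal because A3G escapes Vif-driven loss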
Sequence (Q9HC16 whole entry, looked up): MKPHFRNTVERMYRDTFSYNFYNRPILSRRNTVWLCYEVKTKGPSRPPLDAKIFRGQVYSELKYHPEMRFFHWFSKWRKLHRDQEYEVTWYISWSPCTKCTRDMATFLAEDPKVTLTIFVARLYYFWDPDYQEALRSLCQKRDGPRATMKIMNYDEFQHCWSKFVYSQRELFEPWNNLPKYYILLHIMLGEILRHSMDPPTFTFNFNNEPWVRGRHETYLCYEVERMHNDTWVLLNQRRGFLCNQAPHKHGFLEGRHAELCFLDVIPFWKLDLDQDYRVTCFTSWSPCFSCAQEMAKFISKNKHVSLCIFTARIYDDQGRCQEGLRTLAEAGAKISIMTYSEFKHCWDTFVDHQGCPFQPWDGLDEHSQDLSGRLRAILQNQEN
From the text: The recent discovery and characterization of host restriction factors, which provide a potent defense to invading retroviruses, has provided new targets for antiviral drug development. APOBEC3G (A3G) and APOBEC3F (A3F) are potent cytidine deaminases that block HIV-1 replication; HIV-1 expresses the Vif protein, which counteracts A3G and A3F by binding to them and inducing their proteasomal degradation. The Vif-A3G and Vif-A3F interactions provide two potential targets for development of small molecules which can interfere with the ability of Vif to degrade A3G or A3F. […] To identify inhibitors that can interfere with Vif mediated degradation of A3G and A3F, we have developed Hela cell lines that stably express A3G or A3F tagged with eYFP at the C-terminal end (A3G-eYFP or A3F-eYFP, respectively) and Vif. In the absence of an inhibitor, Vif induces degradation of A3G-eYFP and A3F-eYFP, and the cells are not fluorescent. In the presence of an inhibitor, it is expected that Vif will be unable to degrade A3G-eYFP and/or A3F-eYFP, resulting in an increase in yellow fluorescence. In this assays Vif A3G was screened against the Molecular Library Small Molecule Repository (MLSMR). NIH Chemical Genomics Center [NCGC] NIH Molecular Libraries Probe Centers Network [MLPCN] MLPCN Grant: MH093245 Assay Submitter (PI): Vinay Pathak, National Cancer Institute
5 uL of 700 cells/well of A3G-YFP cells are dispensed into black, clear bottom plates. The plates are incubated overnight at 37 deg C. 23 nL of compounds are added by pintool. The plates are incubated overnight at 37 deg C and then read on the TTP Acumen (Ex 488/ Em 500-530).
On the % scale 0 is the no-effect control and ±100 the full control effect; potency means the concentration at half of the fitted maximal effect.

Structure (SMILES) | activity, negative = active [%] | Potency
CN(C)c1ccc(/C=N\Nc2ccc([N+](=O)[O-])cc2[N+](=O)[O-])cc1Cl | 3.64 | –
COc1cccc(C(=O)NC(=O)Nc2ccc(-c3cc(C(F)(F)F)nn3-c3ccccc3)cc2)c1 | 3.03 | –
CC(C)(C)c1ccc(C(=O)NCC(c2ccc(Cl)cc2)N2CCOCC2)cc1 (stereo unspecified) | 1.59 | –
CCCN(CCC)c1nc2c(C)cccn2c(=O)c1/C=C1/SC(=S)N(Cc2ccco2)C1=O | – | 3.16 µM (active)
CCOC(=O)N1CCc2c(sc(NCc3cccc(F)c3)c2C(=O)Nc2ccccc2OCC)C1 | -3.66 | –
C[n+]1ccc(/C=C/c2c[nH]c3ccccc23)cc1 | – | 11.2 µM (active)
Cc1cccc(NC(=O)c2nnn(CC(=O)Nc3ccc(C(C)C)cc3)c2N)c1C | 3.32 | –
CCOC(=O)C1CCC(CN(Cc2ccc(OC)cc2)S(=O)(=O)c2ccc(F)c(C(=O)Nc3cc(C)ccc3C)c2)CC1 (stereo unspecified) | -1.77 | –
CCN(CC)C(=O)CSC(Nc1cccc(F)c1)=C(C#N)C#N | – | 12.6 µM (active)
S=c1[nH]c(=S)c2n[nH]nc2[nH]1 | 4.48 | –
CCc1ccc(C(=O)CC2(O)C(=O)N(CCc3ccccc3)c3ccc(Br)cc32)cc1 (stereo unspecified) | -13.6 | –
CCC(=O)N1CCc2cc(Br)cc(S(=O)(=O)CCC(=O)NCc3ccccc3OC)c21 | 0.639 | –
CCN1CCN(CCCNC(=O)c2ccc3c(c2)sc2nc(-c4ccc(OC)cc4)cn23)CC1 | 1.57 | –
CC1(C)C=Cc2c(ccc(C(=O)/C=C/c3ccccc3)c2O)O1 | -4.83 | –
CCC(C)NC(=O)Cn1c(=O)n(-c2ccc(Cl)cc2)c(=O)c2c3c(sc21)CCCC3 (stereo unspecified) | -2.77 | –
Cc1ccc2nc(/C(C#N)=C/c3ccc(-c4ccc(C(=O)OC(C)C)cc4)o3)[nH]c2c1 | – | 2 µM (active)
Cc1ccccc1CSCCNC(=O)C1CCN(S(=O)(=O)Cc2ccccc2)CC1 | 2.97 | –
Cc1ccc(-c2nn3c(=O)cc(CN4CCN(S(=O)(=O)c5ccc(Cl)cc5)CC4)nc3s2)cc1 | -0.363 | –
CCCCCn1c(=O)[nH]c2cc(C(=O)Nc3ccc(F)cc3)ccc2c1=O | 3.51 | –
N#Cc1ccc[n+](CC(=O)c2ccc(F)cc2)c1 | -2.66 | –
CN(C)c1ccc(/C=C/c2sc3ccccc3[n+]2C)cc1 | 3.75 | –
Cc1csc[n+]1CCC1CCCCC1 | 1.21 | –
Nc1nc(N)c(N=O)c(N)n1 | -0.374 | –

Structure (SMILES) | activity, negative = active [%] | Potency
CCOC(=O)c1scc(-c2ccc(C)cc2)c1S(=O)(=O)Nc1cc(C)ccc1C | 2.25 | –
CN(C)C1=C2C=CC=CC2/C(=C2/C=Cc3ccccc32)C=C1 (stereo unspecified) | -6.13 | –
CCOc1ccccc1NC(=O)Cn1c(=O)n(-c2cccc(C)c2)c(=O)c2c1c1cc(OC)ccc1n2C | 0.805 | –
CC1(C)CC(=O)c2cc(C(=O)NCc3ccccc3)c(=O)[nH]c2C1 | -3.12 | –
CCOC(=O)c1cc2c(=O)n3ccccc3nc2n(CC2CCCO2)c1=NC(=O)c1ccccc1Br (stereo unspecified) | -6.1 | –
COc1cc(OC)c(OC)cc1/C=C/c1nc2ccccc2c(=O)n1-c1ccc(Br)c(C)c1 | -5.3 | –
CCOC(=O)c1c(C)[nH]c(C)c1S(=O)(=O)NCC(=O)NCc1cccc(C)c1 | -0.939 | –
CC1CCc2noc(NC(=O)c3ccc([N+](=O)[O-])cc3)c2C1 (stereo unspecified) | -0.497 | –
COc1ccc(CCNC(=O)Cn2c(=O)cc(C(F)(F)F)c3c(C)nn(C)c32)c(OC)c1 | 4.39 | –
Cc1cc(NS(=O)(=O)c2ccc3oc(=O)c4ncn(C)c4c3c2)ccc1Br | -20.5 | –
Cc1cccc(CNC(=O)c2cnc3sc(N4CCCCC4)nn3c2=O)c1 | 2.64 | –
Cc1c(C(=O)Nc2cccc(Cl)c2)oc2ccc(S(=O)(=O)N3CCOCC3)cc12 | -4.72 | –
COc1cc2[nH]c(C)c(CCN3CCN(c4ccccc4)CC3)c2cc1OC | 1.15 | –
Nc1ncnc2nnsc12 | -0.535 | –
OC(CBr)CN1CCCCC1 (stereo unspecified) | 2.13 | –
Clc1cccc[n+]1CCCC[n+]1ccccc1Cl | -3.41 | –
CS(=O)(=O)c1ccc(-c2nnc(NC(=O)c3ccc4c(c3)OCCO4)o2)cc1 | 5.26 | –
COc1cc(OC)c(NC(=O)c2c3c(nn2C)-c2ccccc2SC3)cc1Cl | 3.23 | –
O=C(O)C1=C/C(=C/C=[N+]2c3cc(O)c(O[C@H]4OC(CO)[C@@H](O)[C@@H](O)[C@@H]4O)cc3C[C@@H]2C(=O)[O-])C[C@H](C(=O)O)N1 (stereo partly specified) | 1.5 | –
CCOc1ccc(-c2cc3nc(C4CCN(C(=O)OC(C)(C)C)CC4)c(C(=O)Nc4ccc(C(=O)OC)cc4)cn3n2)cc1 | 0.118 | –
O=C(CSc1nc(-c2cccc(F)c2)[nH]c1-c1ccccc1)Nc1ccc2c(c1)OCO2 | 1.68 | –
Cc1nc2nc(SCC(=O)N(Cc3ccccc3)C(C)C)nn2c(C)c1Cc1ccccc1Cl | -4.58 | –
Cc1cccc(N2CCN(C(=O)CCSCc3ccccc3F)CC2)c1C | 3.33 | –

Structure (SMILES) | activity, negative = active [%] | Potency
Brc1cccc(-c2nnn3c2nc(NC2CCCCC2)c2ccccc23)c1 | 5.7 | –
COc1ccc2[nH]c3c(c2c1)CCN(C(=O)CCC1CCCC1)C3c1ccc(F)cc1 (stereo unspecified) | -9.23 | –
CNCCCOc1cc2nc(N3CCCN(C)CC3)nc(NC3CCN(C)CC3)c2cc1OC | 2.66 | –
O=C1NC(c2cccc(Cl)c2)Nc2ccccc21 (stereo unspecified) | – | 11.2 µM (active)
O=C(CSc1ncc(S(=O)(=O)c2ccc(Br)cc2)c(=O)[nH]1)Nc1ccc2c(c1)OCCO2 | -0.105 | –
CCOc1cccc(CC(=O)N2CCc3c([nH]c4ccccc34)C2c2ccc(OC)cc2)c1OCC (stereo unspecified) | 5.45 | –
Cc1ccc2onc(CC(=O)N3CCN(c4ccc(Cl)cc4)CC3)c2c1 | 0.252 | –
CCCNC(=O)C1CCN(c2nc3ccc(C)cc3[nH]2)CC1 | 0.307 | –
O=C1C[C@H]2C=CCc3cccc(c32)CN1Cc1ccccc1 | 1.8 | –
CC(C)(C)C1CCC(NC(=O)c2cnn3c2NC(=C2CC2)C=C3C(F)F)CC1 (stereo unspecified) | 2.17 | –
COc1ccc(N2CCN(c3nc(-c4ccccc4F)nc4ccccc34)CC2)cc1 | 1.44 | –
COc1ccc(CCNC(=O)c2ccc(CSCc3ccc(C)cc3)o2)cc1OC | 4.58 | –
O=C1NC(c2ccccc2)Oc2ccccc21 (stereo unspecified) | 0.257 | –
O=C(COc1ccccc1C(=O)Nc1ccccc1)Nc1cccc(F)c1 | -2.9 | –
COc1cccc(NC(=O)Cn2c(=O)cc(C)c3c(C)nn(-c4cccc(F)c4)c32)c1 | 0.977 | –
Cc1c(CCO)sc[n+]1CC(=O)c1ccc2ccccc2c1 | 0.145 | –
OCCNc1ncnc2oc(-c3ccco3)c(-c3ccco3)c12 | -5.55 | –
CCn1c(CNc2ccc(OC)cc2)nnc1SCC(=O)c1ccc(OC)cc1 | 0.533 | –
CC(C)Sc1oc(-c2cccs2)nc1S(=O)(=O)c1ccc(Cl)cc1 | -1.22 | –
OCC(O)C(O)C(O)C(O)C=Nc1ccc(/C=C/c2ccnc3ccccc23)cc1 (stereo unspecified) | -13.5 | –
COc1ccc(-c2[nH]c3c(c2-c2c(-n4cccc4)n(C)c(=O)n(C)c2=O)c(=O)n(C)c(=O)n3C)cc1 | 4.14 | –
Cc1ccc(Cn2cnc3c(cnn3C(C)(C)C)c2=O)c(F)c1 | -1.28 | –
COc1ccc(C2/C=C\CN(Cc3ccco3)C(C)C(=O)N2Cc2ccc(F)cc2)cc1 (stereo unspecified) | 3.73 | –

Structure (SMILES) | activity, negative = active [%] | Potency
CS(=O)c1ccc(/C=C2\C=Cc3ccccc32)cc1 (stereo unspecified) | -4.01 | –
CCc1cc2c(cc3c(=O)n(CC(=O)N4CCN(c5cc(Cl)ccc5C)CC4)nc(CC)n32)s1 | 0.482 | –
Cc1cccn2c(=O)c3cc(C(=O)NC(C)c4ccccc4)c(=N)n(CCCO)c3nc12 (stereo unspecified) | 1.93 | –
Cc1ccc(NC(=O)CCCn2c(=O)c3cccn3c3ccccc32)cc1Cl | 4.11 | –
CCOc1ccc(C(=O)/C=C/c2cn(CC(O)CN3CCCCCC3)c3ccccc23)cc1 (stereo unspecified) | -4.47 | –
CC1(C)Cc2ccccc2-c2c[nH]c(=O)n21 | 1.1 | –
COc1ccc(CC(=O)NCCc2sc3nc(-c4ccc(OC)cc4)nn3c2C)cc1 | 7.95 | –
O=C(NCC(c1ccco1)S(=O)(=O)c1cccs1)c1ccc(F)cc1 (stereo unspecified) | -0.334 | –
CC(C)(C)n1ncc2c(=O)n(Cc3ccc(C(=O)c4ccccc4)cc3)cnc21 | -0.656 | –
COc1cc(OC)c(OC)cc1/C=C1\C=Cc2ccccc21 | -27.6 | –
O=C(CCSCc1cccc(F)c1)NCc1ccccc1 | 1.45 | –
C(=Nc1ccc(/C=C/c2ccnc3ccccc23)cc1)c1cc2c3c(c1)CCCN3CCC2 | 2.24 | –
CC(C)OC(=O)c1ccc(NCc2cc(O)ccc2O)cc1Cl | – | 12.6 µM (active)
N#Cc1ccc[n+](CC(=O)c2ccc(O)c(O)c2)c1 | 1.87 | –
COc1ccc(S(=O)(=O)NCC(c2ccc(N(C)C)cc2)N2CCc3ccccc32)cc1OC (stereo unspecified) | 3.67 | –
CN(N=O)c1ccc(C=C2c3ccccc3-c3ccccc32)cc1 | -1.54 | –
Cn1nnnc1SCCNCc1ccc(Cl)c(Cl)c1 | -0.946 | –
Cc1cc(NC(=O)C2CCC(CNS(=O)(=O)c3ccc(Br)s3)CC2)ccc1Br (stereo unspecified) | 0.952 | –
O=C(C[n+]1ccncc1)c1ccc2c(c1)CCCC2 | -7.56 | –
OC(CBr)C[n+]1cccc2cc(Br)ccc21 (stereo unspecified) | -3.43 | –
CCN(CC)c1ccc(/C=C/c2c(C)cnc3ccc(C)cc23)cc1 | -14.3 | –
CCOc1ccc(N(CC)S(=O)(=O)N2CCCC(C(=O)Nc3ccc(C(C)=O)cc3)C2)cc1 (stereo unspecified) | 3.2 | –
CCc1ccc(Nc2nn3c(=O)c4cc5c(cc4nc3s2)OCO5)cc1 | 3.36 | –

Structure (SMILES) | activity, negative = active [%] | Potency
CCOc1ccccc1C(=O)NCc1ccc2c(c1)CCN2C(=O)c1ccc(F)cc1 | 0.357 | –
COc1cc2nc(C#Cc3nc4cc(OC)c(OC)cc4[nH]3)[nH]c2cc1OC | 0.338 | –
CCCCS(=O)(=O)c1oc(-c2cccs2)nc1S(=O)(=O)c1ccccc1 | -18.8 | –
CCN1CCN(c2ccc(/C=C/c3ccnc4ccccc34)cc2)CC1 | 1.79 | –
O=C(OC12CC3CC(CC(C3)C1)C2)c1ccc(NCc2cc(O)ccc2O)cc1 | – | 6.31 µM (active)
Cc1ccc(C)c(Cn2c(C(=O)O)c(CNCc3cccs3)c3ccccc32)c1 | 5.36 | –
CCOc1cccc2c1N[C@@H](c1ccc(C(=O)O)cc1)[C@H]1CC=C[C@@H]21 | 1.39 | –
CC1CC1C(=O)OCC(=O)Nc1cccc(F)c1 (stereo unspecified) | -0.831 | –
COc1ccc(CNC(=O)Cn2nnc(-c3ccc(S(C)(=O)=O)cc3)n2)cc1 | 2.9 | –
Cc1ccc(Cl)cc1N1CCN(C(=O)c2cn(C)c3ccc(S(=O)(=O)N(C)C4CCCCC4)cc3c2=O)CC1 | 0.271 | –
Cc1cc(Cl)ccc1OCC(=O)N(Cc1ccc(N(C)C)cc1)C1CCS(=O)(=O)C1 (stereo unspecified) | 0.29 | –
COc1ccc(OCC(=O)Nc2cccc(C(=O)OCc3cc(=O)n4nc(C)sc4n3)c2)cc1 | 1.27 | –
O=C(Nc1ccccc1C(F)(F)F)c1nc(S(=O)(=O)Cc2ccccc2F)ncc1Cl | -25.9 | –
CCn1c(/C=C/c2ccc([N+](=O)[O-])o2)nc2ccccc2c1=O | – | 3.98 µM (active)
COc1ccc(CN2CCC(=O)c3ccccc3S2(=O)=O)cc1 | -0.629 | –
Cc1cc(C)cc(NC(=O)CSc2nc3nccnc3c(=O)n2CCc2c[nH]c3ccccc23)c1 | 6.02 | –
CCN(C(=O)CSc1nnc(C)n2c1cc1occc12)c1ccccc1 | -4.9 | –
CC(C)(C)c1ccc(C(=O)C[N+]2(C)CCCc3ccccc32)cc1 (stereo unspecified) | 1.9 | –
CCOC(=O)c1ccc(-c2ccc(/C=C(\C#N)C(=O)Nc3ccc(C)cc3)o2)cc1 | 2.39 | –
